From ChEMBL document CHEMBL3988442, “University of Dundee, Small-Polar-MMV Screening Library” (2021) come the findings set out here.

Out of some 48,000 compounds screened, about 13,000 (27%) showed an effect of 50% or more. The list shows a part of the results.

The subject of this test is Wolbachia pipientis. Nature of the test: Anti-Wolbachia Cell-Based Screen. It counts as functional. Also on record: scale not given: in the data most compounds retested in dose-response had high values. The conditions noted are these: 5 µM.
Turning to `Cc1ccc(C(C)N(C)Cc2nc3c(cnn3C)c(=O)[nH]2)cc1` (stereo unspecified), the “Percent Effect” value was -5.253%.
Take `CN(C)C(=O)[C@H]1C[C@@H]2CN(CCc3ccccc3)C[C@H]1O2.O=C(O)C(F)(F)F`: the “Percent Effect” value was 12.58%.
Then `O=C(CN(Cc1cccc(F)c1)CC1CCCO1)N1CCCC1` (stereo unspecified), with 12.97%; and `CC(NC(=O)CCn1c(=O)oc2ccccc21)c1ccccn1` (stereo unspecified), with 132.8%; and `Cc1nn(C)c2ncc(S(=O)(=O)N3CCCC(C(N)=O)C3)cc12` (stereo unspecified), with -2.512%.
With `Cc1ccc(CN2CCOC(C)(c3cnn(C)c3)C2)cc1` (stereo unspecified), the “Percent Effect” value is reported as -10.42%.
For `Cl.O=C(Nc1cccc(F)c1)C1=NOC2(CCNCC2)C1`, the “Percent Effect” value was 1.069%.
Then `Cc1n[nH]c(C2CN(C(=O)c3ccc4c(c3)CCCC4)CCO2)n1` (stereo unspecified), with -29.36%; and `Cc1cccc(C2(C(=O)NCC(C)CN3CCCC3=O)CC2)c1` (stereo unspecified), with -2.528%; and `CC(NC(=O)Nc1ccc(F)c(F)c1)c1nc[nH]n1` (stereo unspecified), with -17.28%.
Under `Cc1cc(N2CCC3(CCC(=O)N(CC4CC4)C3)CC2)ncn1` stands 3.21%; under `CC(C)N1CCCC(C(=O)N2CCN(c3cnn(C)c(=O)c3)CC2)C1` (stereo unspecified), -17.55%.
Under `O=C(c1ccccc1-c1nnn[nH]1)N1CCOC(C(F)(F)F)C1` (stereo unspecified) stands -13.17%; under `CC(NC(=O)Nc1cc(F)cc(F)c1)c1nc[nH]n1` (stereo unspecified), -15.42%; under `CC(=O)Nc1nc(C(=O)N2CCCC(c3cc(C)[nH]n3)C2)cs1` (stereo unspecified), -0.9316%.
For the compound `CN(CCCc1cnn(C)c1)C(=O)C1CCOC1` (stereo unspecified), the “Percent Effect” value was -24.42%.
Then `CCN(CC1CCOC1)C(=O)c1cc(Cl)c2c(c1)OCO2` (stereo unspecified), with -2.452%; and `CNc1nccc(-c2cnc3sc(C)c(C)n3c2=O)n1`, with 88.7%; and `CC(C(=O)NCc1ccc(-n2cncn2)nc1)S(C)(=O)=O` (stereo unspecified), with -11.84%.
Under `CC1CCCCN1C1CN(c2ccnc(C(=O)NCc3ccco3)c2)C1` (stereo unspecified) stands 0.5235%; under `O=C(c1nc(N2CCCC2)ncc1Cl)N1CCN(Cc2ccsc2)CC1`, 11.05%.
Regarding `O=C1CCC(C(=O)NCc2nncn2-c2ccccc2)CN1` (stereo unspecified), the “Percent Effect” value is 3.893%.
Then `CCCS(=O)(=O)NC(=O)c1cc(C)n(-c2ccccc2)n1`, with 6.254%; and `CC(C(=O)NC1CC1)S(=O)(=O)c1cc2c(cc1Cl)OCCO2` (stereo unspecified), with -15.14%; and `Cc1cc(-c2ccccc2C(=O)O)nc(C2CCCN2S(C)(=O)=O)n1` (stereo unspecified), with 105.2%.
With `Cc1n[nH]cc1CNC(=O)Nc1cccc(OCC(F)(F)F)c1`, the “Percent Effect” value is recorded as -23.93%.
With `CC(C)C(O)CNC(=O)Nc1ccc(F)c(Cl)c1` (stereo unspecified), the “Percent Effect” value was 4.966%.
Under `CN(C1CCCCC1)S(=O)(=O)NC1CCN(c2ncccn2)CC1` stands -8.607%.
Under `COCCN1CCN(CC2(O)CCCCC2)CC1` stands -7.115%.
Then `CC(C)Cc1cc(NC(=O)c2ccccn2)n(C)n1`, with 95.28%; and `COc1ccc(OC)c(-n2cnnc2CCN)c1`, with 12.28%.
For the compound `O=C(NCCSCc1cccs1)C1CCCN(C(=O)N2CCCC2)C1` (stereo unspecified), the “Percent Effect” value is recorded as -5.994%.
As to `O=C(CC1CCCC1)N1CCOC(c2nc(-c3ncccn3)no2)C1` (stereo unspecified), the “Percent Effect” value was found to be 86.32%.
Under `CS(=O)(=O)NCc1cc2n(n1)CCCN(Cc1nc3ccccc3[nH]1)C2` stands 2.68%.
Under `COC[C@@]12CCC[C@@H]1CN(C(=O)Cc1ccccn1)C2.O=C(O)C(F)(F)F` stands 87.04%; under `COCc1cn(C2CCN(C(=O)Cc3ccsc3)CC2)nn1`, -0.9661%.
Under `COc1ccc(-c2nc(CN3CCc4c(ncn4C)C3)cs2)cc1` stands 30.48%; under `CCCC(=O)N1CCCN(C(=O)Nc2ccc(C)s2)CC1`, 4.138%; under `Cc1cc(NC(=O)CCN2CCCCC2Cn2cccn2)no1` (stereo unspecified), 107.3%.
On to `COc1cccc2ccc(N3CCC(O)(C(=O)O)CC3)nc12`, for which the “Percent Effect” value was 85.02%.
For `CC(=O)c1ccc(C(=O)N2CCC(c3cc(O)nc(C)n3)CC2)s1`, the “Percent Effect” value is given as -1.622%.
Then `Cc1oc(C)c(C(=O)NCc2ccccn2)c1C`, with -10.25%.
Then `O=C(c1cnc2c(cnn2C2CCCC2)c1)N1CCCSCC1`, with 112.1%; and `CCOc1cc(-c2cc(=O)n3c(n2)CCCCC3)ccc1O`, with 95.98%; and `COc1ccc(F)c(-c2cc(NCCO)nc(N)n2)c1`, with -1.904%.
Then `COc1ccc2c(c1)CCCN2C(=O)CN1CCOC(CN(C)C)C1` (stereo unspecified), with 3.019%.
As for `O=C1CC(c2ccc3ccccc3n2)c2c(n[nH]c2C2CCC2)N1` (stereo unspecified), the “Percent Effect” value stood at 48.61%.
In the case of `CCCS(=O)(=O)NCc1cccnc1OCC`, the “Percent Effect” value is given as -4.428%.
Under `Fc1cccc(-c2nc(CN3CCn4c(nnc4C4CC4)C3)co2)c1` stands 2.763%; under `CC(C)N1CCOCC2(CCCN(C(=O)c3cn(C)cn3)C2)C1.O=C(O)C(F)(F)F` (stereo unspecified), -9.46%.
Under `COCCN1CCN(CCS(=O)(=O)C(F)(F)F)CC1C` (stereo unspecified) stands 6.413%.
Then `CCC(CC)NC(=O)Cn1cc(C(N)=O)c(-c2ccccc2)n1`, with -10.51%; and `CCn1cc(Br)c(C(=O)NCc2cnn(C)c2)n1`, with 103.9%; and `COc1cc(CN2CCC(O)(c3ccc(C)cn3)CC2)cc(Cl)c1OC`, with -12.14%.
As for `COC(=O)CSCc1nc(-c2ccc(Cl)cc2)no1`, the “Percent Effect” value is -16.66%.
Under `CCCS(=O)(=O)N1CCCC(c2cccc(C(=O)O)c2)C1` (stereo unspecified) stands 9.239%; under `c1cc(-c2noc([C@@H]3Cc4nc[nH]c4CN3)n2)ccn1`, -6.71%; under `CCOc1ncccc1CNC(=O)N1CCCC1c1cc(C)no1` (stereo unspecified), 3.544%.
Then `COc1cc(-c2cc(OC)c(OC)c(OC)c2)ncn1`, with 111%.
Under `Cc1nccn1CCC1CCN(C2CCC3(CCNCC3)CC2)CC1` stands 84.73%; under `Cc1cc(N2CCN(C3CCOCC3)CC(C(=O)N(C)C)C2)ncn1` (stereo unspecified), 98.55%.
Take `CC(C)N1CCc2c(c(COc3cccnc3)nn2CC2CC2)C1.O=C(O)C(F)(F)F.O=C(O)C(F)(F)F.O=C(O)C(F)(F)F`: the “Percent Effect” value is listed as -5.827%.
Under `CCc1nc(NC2CCCN(C(=O)C3CC3)C2)c2cnn(C)c2n1` (stereo unspecified) stands 100.4%; under `NC(=O)CN1CCC(NC(=O)N2CCCC2c2ccsc2)CC1` (stereo unspecified), -19.01%; under `O=C(c1ccccc1)N(CC1CC1)c1cccnc1`, 119.1%.
Under `Cc1ccccc1OC1CCN(C(=O)c2c[nH]c(=O)[nH]c2=O)CC1` stands 25.29%; under `O=C(c1csc(-c2cnccn2)n1)N1CCCC1Cn1cccn1` (stereo unspecified), 125.1%; under `c1csc(-c2cc(CN3CCN(c4nccs4)CC3)no2)c1`, 7.977%.
Under `Cn1cnc2c1CCN(CC(O)c1ccc(S(C)(=O)=O)cc1)C2` (stereo unspecified) stands 1.592%.
As to `Cc1cccc(CNC(=O)CCc2c(C)nc3cc(O)nn3c2C)n1`, the “Percent Effect” value worked out at 101.6%.
Under `CCCc1noc(C(C)S(=O)(=O)Cc2nc(C3CC3)no2)n1` (stereo unspecified) stands -3.55%.
